PubChem BioAssay AID1159580 (chemical genetic matrix, 2015)
Out of some 5,500 compounds screened, about 2,000 (36%) were called active. Roughly 18% stayed inconclusive and do not appear here. Rule as the data show it: active = normalized growth mostly below about 0.91 (no sharp cut-off); inconclusive = no clear call, values can overlap the other calls; inactive = mostly above about 0.92. Some of the results follow.

Test: chemical genetic growth profiling, strain panel (AID 1159580);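 also: tested at 20 µM; growth read once vehicle control cultures reached saturation at 30 °C; 1 = growth at the plate median or of vehicle wells; lower values mean less growth of the strain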
Settings: S. cerevisiae deletion strains, growth OD
[1] = locus YAL021C, strain ccr4, stronger effect = lower value
[2] = locus YAL026C, strain drs2, stronger effect = lower value
[3] = locus YAL030W, strain snc1, stronger effect = lower value
[4] = locus YBL061C, strain skt5, stronger effect = lower value
[5] = locus YBR009C, strain hhf1, stronger effect = lower value
[6] = locus YBR023C, strain chs3, stronger effect = lower value
[7] = locus YBR171W, strain sec66, stronger effect = lower value
[8] = locus YBR231C, strain swc5, stronger effect = lower value
[9] = locus YBR279W, strain paf1, stronger effect = lower value
[10] = locus YCL011C, strain gbp2, stronger effect = lower value
[11] = locus YCL016C, strain dcc1, stronger effect = lower value
[12] = locus YCL061C, strain MRC1, stronger effect = lower value
[13] = locus YCL069W, strain vba3, stronger effect = lower value
[14] = locus YCR088W, strain abp1, stronger effect = lower value
[15] = locus YDL005C, strain med2, stronger effect = lower value
[16] = locus YDL040C, strain nat1, stronger effect = lower value
[17] = locus YDR001C, strain nth1, stronger effect = lower value
[18] = locus YDR069C, strain doa4, stronger effect = lower value
[19] = locus YDR137W, strain rgp1, stronger effect = lower value
[20] = locus YDR159W, strain sac3, stronger effect = lower value
[21] = locus YDR297W, strain sur2, stronger effect = lower value
[22] = locus YDR334W, strain swr1, stronger effect = lower value
[23] = locus YDR335W, strain msn5, stronger effect = lower value
[24] = locus YDR392W, strain spt3, stronger effect = lower value
[25] = locus YEL003W, strain gim4, stronger effect = lower value
[26] = locus YEL037C, strain rad23, stronger effect = lower value
[27] = locus YEL061C, strain CIN8 (second series), stronger effect = lower value
[28] = locus YER015W, strain faa2, stronger effect = lower value
[29] = locus YER016W, strain bim1, stronger effect = lower value
[30] = locus YER111C, strain swi4, stronger effect = lower value
[31] = locus YER155C, strain BEM2 (second series), stronger effect = lower value
[32] = locus YFR010W, strain ubp6, stronger effect = lower value
[33] = locus YGL167C, strain pmr1, stronger effect = lower value
[34] = locus YGL173C, strain kem1, stronger effect = lower value
[35] = locus YGL227W, strain vid30, stronger effect = lower value
[36] = locus YGL240W, strain doc1, stronger effect = lower value
[37] = locus YGL253W, strain hxk2, stronger effect = lower value
[38] = locus YHR013C, strain ard1, stronger effect = lower value
[39] = locus YHR027C, strain rpn1, stronger effect = lower value
[40] = locus YHR030C, strain SLT2, stronger effect = lower value
[41] = locus YHR079C, strain IRE1, stronger effect = lower value
[42] = locus YHR142W, strain chs7, stronger effect = lower value
[43] = locus YJL092W, strain hpr5, stronger effect = lower value
[44] = locus YJL095W, strain BCK1 (second series), stronger effect = lower value
[45] = locus YJL095W, strain BCK1, stronger effect = lower value
[46] = locus YJL115W, strain asf1, stronger effect = lower value
[47] = locus YJL129C, strain trk1, stronger effect = lower value
[48] = locus YJL154C, strain vps35, stronger effect = lower value
[49] = locus YJL164C, strain tpk1, stronger effect = lower value
[50] = locus YJL166W, strain qcr8, stronger effect = lower value
[51] = locus YJL187C, strain SWE1, stronger effect = lower value
[52] = locus YJR066W, strain TOR1, stronger effect = lower value
[53] = locus YKL160W, strain elf1, stronger effect = lower value
[54] = locus YKR026C, strain gcn3, stronger effect = lower value
[55] = locus YKR091W, strain srl3, stronger effect = lower value
[56] = locus YLL001W, strain dnm1, stronger effect = lower value
[57] = locus YLL026W, stronger effect = lower value
[58] = locus YLL041C, strain sdh2, stronger effect = lower value
[59] = locus YLR027C, strain aat2, stronger effect = lower value
[60] = locus YLR113W, strain HOG1, stronger effect = lower value
[61] = locus YLR221C, strain rsa3, stronger effect = lower value
[62] = locus YLR258W, strain gsy2, stronger effect = lower value
[63] = locus YLR262C, strain YPT6 (second series), stronger effect = lower value
[64] = locus YLR320W, strain mms22, stronger effect = lower value
[65] = locus YLR342W, strain FKS1, stronger effect = lower value
[66] = locus YLR357W, strain rsc2, stronger effect = lower value
[67] = locus YLR370C, strain arc18, stronger effect = lower value
[68] = locus YLR384C, strain iki3, stronger effect = lower value
[69] = locus YML120C, strain ndi1, stronger effect = lower value
[70] = locus YMR058W, strain fet3, stronger effect = lower value
[71] = locus YMR125W, strain sto1, stronger effect = lower value
[72] = locus YMR129W, stronger effect = lower value
[73] = locus YMR205C, strain PFK2, stronger effect = lower value
[74] = locus YMR231W, strain pep5, stronger effect = lower value
[75] = locus YNL071W, strain lat1, stronger effect = lower value
[76] = locus YNL183C, strain NPR1, stronger effect = lower value
[77] = locus YNL209W, strain ssb2, stronger effect = lower value
[78] = locus YNL248C, strain rpa49, stronger effect = lower value
[79] = locus YNL322C, strain KRE1 (second series), stronger effect = lower value
[80] = locus YNR049C, strain mso1, stronger effect = lower value
[81] = locus YOR001W, strain rrp6, stronger effect = lower value
[82] = locus YOR070C, strain gyp1, stronger effect = lower value
[83] = locus YOR080W, strain dia2, stronger effect = lower value
[84] = locus YOR083W, strain WHI5, stronger effect = lower value
[85] = locus YOR106W, strain vam3, stronger effect = lower value
[86] = locus YOR231W, strain MKK1, stronger effect = lower value
[87] = locus YOR265W, strain rbl2, stronger effect = lower value
[88] = locus YOR270C, strain vph1, stronger effect = lower value
[89] = locus YOR290C, strain snf2, stronger effect = lower value
[90] = locus YPL051W, strain arl3, stronger effect = lower value
[91] = locus YPL078C, strain atp4, stronger effect = lower value
[92] = locus YPL106C, strain sse1, stronger effect = lower value
[93] = locus YPL240C, strain hsp82, stronger effect = lower value
[94] = locus YPL256C, strain CLN2, stronger effect = lower value

Measured: normalized growth

C/C(=C\C(=O)OCCCCCCCCC(=O)O)C[C@@H]1OC[C@H](C[C@@H]2O[C@H]2[C@@H](C)[C@H](C)O)[C@@H](O)[C@H]1O
inactive: [1] 0.96 | [2] 0.958 | [3] 0.96 | [4] 0.987 | [5] 0.961 | [6] 0.979 | [7] 0.929 | [8] 0.938 | [9] 0.986 | [10] 0.972 | [11] 0.967 | [12] 0.965 | [13] 0.957 | [14] 0.952 | [15] 0.973 | [16] 0.982 | [17] 0.956 | [18] 0.982 | [19] 0.99 | [20] 0.936 | locus YDR195W, strain ref2 0.964 | [21] 0.988 | [22] 0.951 | [23] 0.963 | [24] 0.941 | [25] 0.969 | [26] 0.968 | [27] 0.967 | [28] 0.99 | [29] 0.974 | [30] 0.93 | [31] 0.959 | [32] 0.984 | [33] 0.973 | [34] 0.979 | [35] 0.965 | [36] 1.01 | [37] 0.912 | [38] 0.985 | [39] 0.987 | [40] 0.895 | [41] 0.919 | [42] 0.98 | [43] 0.96 | [44] 0.965 | [45] 0.898 | [46] 0.954 | [47] 0.993 | [48] 0.968 | [49] 0.98 | [50] 1 | [51] 0.976 | [52] 0.916 | [53] 0.982 | [54] 0.931 | [55] 0.971 | [56] 0.949 | [57] 0.971 | [58] 0.965 | [59] 0.965 | [61] 0.982 | [62] 0.968 | [63] 0.962 | [64] 0.968 | [65] 0.953 | [66] 0.977 | [67] 0.957 | [68] 0.952 | [69] 0.979 | [70] 0.989 | [71] 0.962 | [72] 0.974 | [73] 0.896 | [74] 0.961 | [75] 0.989 | [76] 0.89 | [77] 1 | [78] 1.02 | [79] 0.947 | [80] 0.951 | [81] 0.991 | [82] 0.969 | [83] 0.948 | [84] 0.996 | [85] 0.979 | [86] 0.904 | [87] 0.982 | [88] 0.987 | [89] 0.979 | [90] 0.984 | [91] 1 | [92] 0.906 | [93] 0.975 | [94] 0.911
active: [60] 0.827

CC(=O)[C@H]1CCC2C3CC=C4C[C@@H](OS(=O)(=O)O)CC[C@]4(C)C3CC[C@@]21C (some centres not stated)
inactive: locus YAL040C, strain CLN3, stronger effect = lower value 0.959 | locus YCL061C, strain MRC1 (second series), stronger effect = lower value 0.981 | locus YDR363W, strain ESC2, stronger effect = lower value 1.01 | locus YER002W, strain NOP16, stronger effect = lower value 0.979 | locus YMR263W, strain SAP30, stronger effect = lower value 0.978 | locus YMR307W, strain GAS1, stronger effect = lower value 0.997 | locus YNL175C, strain NOP13, stronger effect = lower value 0.988 | locus YNL197C, strain WHI3, stronger effect = lower value 1 | locus YNL224C, strain SQS1, stronger effect = lower value 0.984 | locus YNL322C, strain KRE1, stronger effect = lower value 0.964 | locus YOR083W, strain WHI5 (second series), stronger effect = lower value 0.975 | locus YPL241C, strain CIN2, stronger effect = lower value 0.984

CC(=O)C1CCC2C3CC=C4CC(OS(=O)(=O)O)CC[C@]4(C)C3CC[C@]12C (some centres not stated)
inactive: [40] 0.973 | [41] 0.984 | [45] 0.953 | [52] 0.877 | [60] 1.03 | [76] 0.902 | [86] 0.977 | [94] 0.975

CC(=O)OCC(=O)[C@@]1(O)CCC2C3CC[C@@H]4C[C@H](O)CC[C@]4(C)C3C(=O)C[C@@]21C (some centres not stated)
inactive: [1] 1.02 | [2] 1.01 | [3] 1.02 | [4] 1.03 | [5] 1.03 | [6] 1.02 | [7] 1.03 | [8] 1.02 | [9] 1.03 | [10] 1.04 | [11] 1.04 | [12] 1.03 | [13] 1.01 | [14] 1.01 | [15] 1.02 | [16] 1.02 | [17] 1.01 | [18] 1.02 | [19] 1.06 | [20] 1.01 | locus YDR195W, strain ref2 0.988 | [21] 1.01 | [22] 1.01 | [23] 1.01 | [24] 0.983 | [25] 1.01 | [26] 1 | [27] 1.01 | [28] 1.01 | [29] 1.02 | [30] 1.02 | [31] 1.03 | [32] 1.01 | [33] 1.01 | [34] 1.03 | [35] 1.02 | [36] 1.03 | [37] 1.01 | [38] 1.03 | [39] 1.01 | [42] 1.02 | [43] 1.01 | [44] 1.02 | [46] 1.02 | [47] 1.05 | [48] 1.01 | [49] 1.03 | [50] 1.03 | [51] 1.02 | [53] 1.03 | [54] 1.01 | [55] 1.02 | [56] 1.03 | [57] 1.02 | [58] 1.01 | [59] 1.02 | [61] 1.05 | [62] 1.02 | [63] 1.04 | [64] 1.07 | [65] 1.01 | [66] 1.03 | [67] 1.02 | [68] 1.02 | [69] 1.01 | [70] 1.01 | [71] 1.02 | [72] 1.01 | [73] 1.03 | [74] 1.01 | [75] 1.02 | [77] 1.02 | [78] 1.01 | [79] 1.03 | [80] 1.01 | [81] 1.01 | [82] 1.02 | [83] 1.02 | [84] 1.04 | [85] 1.02 | [87] 1.02 | [88] 1.03 | [89] 1 | [90] 1.02 | [91] 1.02 | [92] 1.07 | [93] 1.02
